# About 410 targets per protein were measured; listed, in parts, are those with the strongest signals and a random draw of the rest.
# How the values were obtained:
# Test in all cases: glycan array binding signal (z-score within array); higher = stronger binding
# Settings in all cases: glycan notation: IUPAC condensed, linker removed
# [1] = target: Fuc(a1-2)Gal(b1-3)GalNAc(a1-3)[Fuc(a1-2)]Gal(b1-4)GlcNAc
# In short: (§1)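 Negative Z-scores can be read as non-binding. The Z-score is calculated within each array and then averaged across arrays of one protein sequence at different concentrations or buffers and across linkers. Arrays, 3228 in all, were curated from the Consortium for Functional Glycomics database and kept only where the protein sequence was available.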
# [2] = target: Fuc(a1-2)Gal(b1-4)GlcNAc(b1-2)Man(a1-3)[Fuc(a1-2)Gal(b1-4)GlcNAc(b1-2)Man(a1-6)]Man(b1-4)GlcNAc(b1-4)[Fuc(a1-6)]GlcNAc
# In short: as §1
# [3] = target: Fuc(a1-2)Gal(b1-4)[Fuc(a1-3)]GlcNAc(b1-2)Man(a1-3)[Fuc(a1-2)Gal(b1-4)[Fuc(a1-3)]GlcNAc(b1-2)Man(a1-6)]Man(b1-4)GlcNAc(b1-4)[Fuc(a1-6)]GlcNAc
# In short: as §1
# [4] = target: Fuc(a1-2)Gal(b1-4)[Fuc(a1-3)]GlcNAc(b1-3)Gal(b1-4)[Fuc(a1-3)]GlcNAc
# In short: as §1
# [5] = target: Fuc(a1-2)Gal(b1-4)[Fuc(a1-3)]GlcNAc(b1-3)Gal(b1-4)[Fuc(a1-3)]GlcNAc(b1-3)Gal(b1-4)[Fuc(a1-3)]GlcNAc
# In short: as §1
# [6] = target: Fuc(a1-2)Gal(b1-4)[Fuc(a1-3)]GlcNAc(b1-3)[Neu5Ac(a2-6)Gal(b1-4)GlcNAc(b1-6)]Gal(b1-4)Glc
# In short: as §1
# [7] = target: Fuc(a1-2)[Gal(a1-3)]Gal
# In short: as §1
# [8] = target: Fuc(a1-2)[Gal(a1-3)]Gal(b1-3)GlcNAc
# In short: as §1
# [9] = target: Fuc(a1-2)[Gal(a1-3)]Gal(b1-3)GlcNAc(b1-3)GalNAc
# In short: as §1
# [10] = target: Fuc(a1-2)[Gal(a1-3)]Gal(b1-4)[Fuc(a1-3)]GlcNAc(b1-3)GalNAc
# In short: as §1
# [11] = target: Fuc(a1-2)[GalNAc(a1-3)]Gal(b1-3)GalNAc(a1-3)[Fuc(a1-2)]Gal(b1-4)GlcNAc
# In short: as §1
# [12] = target: Fuc(a1-2)[GalNAc(a1-3)]Gal(b1-3)GlcNAc
# In short: as §1
# [13] = target: Fuc(a1-2)[GalNAc(a1-3)]Gal(b1-4)GlcNAc(b1-3)Gal(b1-4)GlcNAc(b1-3)Gal(b1-4)GlcNAc
# In short: as §1
# [14] = target: Fuc(a1-2)[GalNAc(a1-3)]Gal(b1-4)GlcNAc(b1-3)[Fuc(a1-2)[GalNAc(a1-3)]Gal(b1-4)GlcNAc(b1-6)]GalNAc
# In short: as §1
# [15] = target: Fuc(a1-3)[Gal(b1-4)]GlcNAc(b1-3)Gal(b1-3)[Fuc(a1-4)]GlcNAc
# In short: as §1
# [16] = target: Fuc(a1-3)[Gal(b1-4)]GlcNAc(b1-3)Gal(b1-4)[Fuc(a1-3)]GlcNAc
# In short: as §1
# [17] = target: Fuc(a1-3)[Gal(b1-4)]GlcNAc(b1-3)Gal(b1-4)[Fuc(a1-3)]GlcNAc(b1-3)Gal(b1-4)[Fuc(a1-3)]GlcNAc
# In short: as §1
# [18] = target: Fuc(a1-3)[Gal3S(b1-4)]GlcNAc6S
# In short: as §1
# [19] = target: Fuc(a1-3)[GalNAc(b1-4)]GlcNAc6S
# In short: as §1
# [20] = target: Gal(a1-3)Gal(b1-4)Glc
# In short: as §1
# [21] = target: Gal(a1-3)Gal(b1-4)[Fuc(a1-3)]GlcNAc(b1-2)Man(a1-3)[Gal(a1-3)Gal(b1-4)[Fuc(a1-3)]GlcNAc(b1-2)Man(a1-6)]Man(b1-4)GlcNAc(b1-4)GlcNAc
# In short: as §1
# [22] = target: Gal(a1-4)Gal(b1-3)GlcNAc(b1-2)Man(a1-3)[Gal(a1-4)Gal(b1-3)GlcNAc(b1-2)Man(a1-6)]Man(b1-4)GlcNAc(b1-4)GlcNAc
# In short: as §1
# [23] = target: Gal(b1-3)GlcNAc(b1-3)Gal(b1-3)GlcNAc
# In short: as §1
# [24] = target: Gal(b1-3)[Fuc(a1-4)]GlcNAc(b1-3)Gal(b1-3)[Fuc(a1-4)]GlcNAc
# In short: as §1
# [25] = target: Gal(b1-4)GlcNAc(b1-2)[Gal(b1-4)GlcNAc(b1-6)]Man(a1-6)[GlcNAc(b1-4)][Gal(b1-4)GlcNAc(b1-2)Man(a1-3)]Man(b1-4)GlcNAc(b1-4)GlcNAc
# In short: as §1
# [26] = target: Gal(b1-4)GlcNAc(b1-3)Gal(b1-4)GlcNAc(b1-2)[Gal(b1-4)GlcNAc(b1-3)Gal(b1-4)GlcNAc(b1-6)]Man(a1-6)[Gal(b1-4)GlcNAc(b1-3)Gal(b1-4)GlcNAc(b1-2)Man(a1-3)]Man(b1-4)GlcNAc(b1-4)GlcNAc
# In short: as §1
# [27] = target: Gal(b1-4)GlcNAc(b1-3)Gal(b1-4)GlcNAc(b1-3)Gal(b1-4)GlcNAc(b1-2)Man(a1-3)[Gal(b1-4)GlcNAc(b1-3)Gal(b1-4)GlcNAc(b1-3)Gal(b1-4)GlcNAc(b1-2)Man(a1-6)]Man(b1-4)GlcNAc(b1-4)[Fuc(a1-6)]GlcNAc
# In short: as §1
# [28] = target: Gal(b1-4)GlcNAc(b1-3)Gal(b1-4)GlcNAc(b1-3)[Gal(b1-4)GlcNAc(b1-3)Gal(b1-4)GlcNAc(b1-6)]GalNAc
# In short: as §1
# [29] = target: Gal(b1-4)GlcNAc(b1-3)Gal(b1-4)GlcNAc(b1-6)[Gal(b1-3)]GalNAc
# In short: as §1
# [30] = target: Gal3S(b1-3)GlcNAc
# In short: as §1
# [31] = target: Gal3S4S(b1-4)GlcNAc
# In short: as §1
# [32] = target: GalNAc3S(b1-4)GlcNAc3S
# In short: as §1
# [33] = target: GlcNAc(b1-2)[GlcNAc(b1-4)]Man(a1-3)[GlcNAc(b1-4)][GlcNAc(b1-2)[GlcNAc(b1-6)]Man(a1-6)]Man(b1-4)GlcNAc(b1-4)[Fuc(a1-6)]GlcNAc
# In short: as §1
# [34] = target: GlcNAc(b1-3)Fuc
# In short: as §1
# [35] = target: GlcNAc(b1-3)Gal(b1-4)GlcNAc
# In short: as §1
# [36] = target: GlcNAc(b1-4)GlcNAc
# In short: as §1
# [37] = target: Kdn(a2-3)Gal(b1-4)[Fuc(a1-3)]GlcNAc
# In short: as §1
# [38] = target: Man(a1-2)Man(a1-2)Man(a1-6)[Man(a1-3)]Man
# In short: as §1
# [39] = target: Man(a1-2)Man(a1-3)[Man(a1-2)Man(a1-6)]Man(a1-6)[Man(a1-2)Man(a1-2)Man(a1-3)]Man
# In short: as §1
# [40] = target: MurNAc(b1-4)GlcNAc
# In short: as §1
# [41] = target: Neu5Ac(a2-3)Gal(b1-3)GlcNAc(b1-2)Man(a1-3)[Neu5Ac(a2-3)Gal(b1-3)GlcNAc(b1-2)Man(a1-6)]Man(b1-4)GlcNAc(b1-4)GlcNAc
# In short: as §1
# [42] = target: Neu5Ac(a2-3)Gal(b1-3)GlcNAc(b1-3)GalNAc
# In short: as §1
# [43] = target: Neu5Ac(a2-3)Gal(b1-3)GlcNAc(b1-4)Gal(b1-4)Glc
# In short: as §1
# [44] = target: Neu5Ac(a2-3)Gal(b1-3)[Fuc(a1-4)]GlcNAc(b1-3)Gal(b1-3)[Fuc(a1-4)]GlcNAc
# In short: as §1
# [45] = target: Neu5Ac(a2-3)Gal(b1-4)GlcNAc(b1-3)Gal
# In short: as §1
# [46] = target: Neu5Ac(a2-3)Gal(b1-4)GlcNAc(b1-6)[Gal(b1-3)]GalNAc
# In short: as §1
# [47] = target: Neu5Ac(a2-3)Gal(b1-4)[Fuc(a1-3)]GlcNAc(b1-6)[Gal(b1-3)]GalNAc
# In short: as §1
# [48] = target: Neu5Ac(a2-3)[GalNAc(b1-4)]Gal(b1-4)GlcNAc(b1-3)GalNAc
# In short: as §1
# [49] = target: Neu5Ac(a2-6)Gal(b1-4)GlcNAc(b1-2)Man(a1-3)[Neu5Ac(a2-3)Gal(b1-4)GlcNAc(b1-2)Man(a1-6)]Man(b1-4)GlcNAc(b1-4)GlcNAc
# In short: as §1
# [50] = target: Neu5Ac(a2-6)Gal(b1-4)GlcNAc(b1-2)[Neu5Ac(a2-6)Gal(b1-4)GlcNAc(b1-4)]Man(a1-3)[GlcNAc(b1-4)][Neu5Ac(a2-6)Gal(b1-4)GlcNAc(b1-4)Man(a1-6)]Man(b1-4)GlcNAc(b1-4)GlcNAc
# In short: as §1
# [51] = target: Neu5Ac(a2-6)Gal(b1-4)GlcNAc(b1-2)[Neu5Ac(a2-6)Gal(b1-4)GlcNAc(b1-6)]Man(a1-6)[Neu5Ac(a2-6)Gal(b1-4)GlcNAc(b1-2)Man(a1-3)][GlcNAc(b1-4)]Man(b1-4)GlcNAc(b1-4)GlcNAc
# In short: as §1
# [52] = target: Neu5Ac(a2-8)Neu5Ac(a2-3)Gal(b1-4)Glc
# In short: as §1
# [53] = target: Neu5Ac(a2-8)Neu5Ac(a2-8)Neu5Ac(a2-8)Neu5Ac(a2-3)[GalNAc(b1-4)]Gal(b1-4)Glc
# In short: as §1
# [54] = target: Neu5Ac9Ac(a2-3)Gal(b1-4)GlcNAc
# In short: as §1
binder,measurement,setting,value
"DC-Sign (Homo sapiens), Q9NNX6 (protein) MSDSKEPRLQQLGLLEEEQLRGLGFRQTRGYKSLAGCLGHGPLVLQLLSFTLLAGLLVQVSKVPSSISQEQSRQDAIYQNLTQLKAAVGELSEKSKLQEIYQELTQLKAAVGELPEKSKLQEIYQELTRLKAAVGELPEKSKLQEIYQELTWLKAAVGELPEKSKMQEIYQELTRLKAAVGELPEKSKQQEIYQELTRLKAAVGELPEKSKQQEIYQELTRLKAAVGELPEKSKQQEIYQELTQLKAAVERLCHPCPWEWTFFQGNCYFMSNSQRNWHDSITACKEVGAQLVVIKSAEEQNFLQLQSSRSNRFTWMGLSDLNQEGTWQWVDGSPLLPSFKQYWNRGEPNNVGEEDCAEFSGNGWNDDKCNLAKFWICKKSAASCSRDEEQFLSPAPATPNPPPA",glycan array binding signal (z-score),[1],-0.14
same,glycan array binding signal (z-score),[2],-0.182
same,glycan array binding signal (z-score),[3],9.49
same,glycan array binding signal (z-score),[4],12.6
same,glycan array binding signal (z-score),[5],6.53
same,glycan array binding signal (z-score),[6],-0.045
same,glycan array binding signal (z-score),[7],0.684
same,glycan array binding signal (z-score),[8],-0.126
same,glycan array binding signal (z-score),[9],-0.189
same,glycan array binding signal (z-score),[10],-0.164
same,glycan array binding signal (z-score),[11],-0.193
same,glycan array binding signal (z-score),[12],-0.122
same,glycan array binding signal (z-score),[13],-0.15
same,glycan array binding signal (z-score),[14],-0.189
same,glycan array binding signal (z-score),[15],5.28
same,glycan array binding signal (z-score),[16],2.48
same,glycan array binding signal (z-score),[17],8.36
same,glycan array binding signal (z-score),[18],-0.13
same,glycan array binding signal (z-score),[19],1.43
same,glycan array binding signal (z-score),[20],-0.198
same,glycan array binding signal (z-score),[21],-0.165
same,glycan array binding signal (z-score),[22],-0.131
same,glycan array binding signal (z-score),[23],-0.156
same,glycan array binding signal (z-score),[24],2.51
same,glycan array binding signal (z-score),[25],-0.187
same,glycan array binding signal (z-score),[26],0.026
same,glycan array binding signal (z-score),[27],-0.137
same,glycan array binding signal (z-score),[28],-0.146
same,glycan array binding signal (z-score),[29],-0.097
same,glycan array binding signal (z-score),[30],-0.136
same,glycan array binding signal (z-score),[31],-0.195
same,glycan array binding signal (z-score),[32],-0.101
same,glycan array binding signal (z-score),[33],-0.179
same,glycan array binding signal (z-score),[34],-0.17
same,glycan array binding signal (z-score),[35],-0.089
same,glycan array binding signal (z-score),[36],-0.109
same,glycan array binding signal (z-score),[37],-0.1
same,glycan array binding signal (z-score),[38],4.51
same,glycan array binding signal (z-score),[39],8.32
same,glycan array binding signal (z-score),[40],0.01
same,glycan array binding signal (z-score),[41],-0.202
same,glycan array binding signal (z-score),[42],-0.142
same,glycan array binding signal (z-score),[43],-0.183
same,glycan array binding signal (z-score),[44],1.83
same,glycan array binding signal (z-score),[45],-0.186
same,glycan array binding signal (z-score),[46],-0.171
same,glycan array binding signal (z-score),[47],-0.164
same,glycan array binding signal (z-score),[48],-0.171
same,glycan array binding signal (z-score),[49],-0.097
same,glycan array binding signal (z-score),[50],-0.183
same,glycan array binding signal (z-score),[51],-0.167
same,glycan array binding signal (z-score),[52],-0.177
same,glycan array binding signal (z-score),[53],-0.19
same,glycan array binding signal (z-score),[54],-0.175

# Source: the supplement of paper PMC8728848
